# Laboratory results taken from PubChem BioAssay (Tox21).
# Where “and” joins values, the source holds several entries; their conditions need not be identical. Identical values can stand only once. Inconclusive results are not listed. Where a call stands in place of a potency, no number is given. Some compounds were tested as several samples or in several runs, with calls that do not always agree. Calls of active or inactive are those of the source. Unless noted, the call rests on the fitted dose curve; in most records, active means well fitted curve in the direction sought with a large enough effect in the repeat runs; inconclusive means weak or mixed curves; inactive means no such curve, though single readings can be large; an effect the other way counts as inactive or inconclusive.
# What was measured:
# [1] = qHTS assay for small molecule agonists of the p53 signaling pathway (AID 651631; calls by dose curve; further: nearly all actives have a fitted effect of over 15% in size; further: potency means the concentration at half of the fitted maximal effect); conditions: HCT-116 p53RE-bla reporter, beta-lactamase FRET ratio, 16 h; series mostly up to 73.3 µM
# Outline: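 Testing took place in human colorectal HCT-116 cells with stable p53RE-driven beta-lactamase. After 16 h of compound exposure at 37 °C, a FRET substrate was added and fluorescence recorded 2 h later.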
# [2] = qHTS assay for small molecule agonists of the p53 signaling pathway - cell viability (AID 651633; calls by dose curve; further: nearly all actives have a fitted effect of over 30% in size; further: potency means the concentration at half of the fitted maximal effect); conditions: p53RE-bla HCT-116 viability, ATP luminescence, 16 h; series mostly up to 83.3 µM
# Outline: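 p53RE-bla cells, seeded at 4,000 per well and rested 5 h at 37 C/5% CO2, received compounds in DMSO for 16 h at 37 C. CellTiter-Glo was then added, and luminescence was read after 30 min at room temperature to gauge cytotoxicity.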
# [3] = qHTS assay for small molecules that induce genotoxicity in human embryonic kidney cells expressing luciferase-tagged ATAD5 - cell viability (AID 651634; calls by dose curve; further: nearly all actives have a fitted effect of over 25% in size; further: potency means the concentration at half of the fitted maximal effect); conditions: HEK293T ATAD5-luc cells viability, CellTiter-Fluor, 15.5 h; series mostly up to 83.3 µM
# Outline: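 Live-cell protease activity (CellTiter-Fluor, fluorescence) indicates viability. HEK293T cells with luciferase-tagged ATAD5; 15.5 hr compound treatment at 37C.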
# [4] = qHTS assay to test for compound auto fluorescence at 590 nm (red) in HepG2 cells (AID 720674); conditions: HepG2 autofluorescence, red 540/590 nm, 1 h; series mostly up to 91.3 µM
# Outline: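 Compound auto-fluorescence is scored relative to Rose Bengal sodium, measured at 540/590 nm in live HepG2 cultures after 1 hr compound contact (37 C, 5% CO2).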
# [5] = qHTS assay to test for compound auto fluorescence at 460 nm (blue) in HEK293 cells (AID 720678); conditions: blue autofluorescence 405/460 nm; series mostly up to 91.3 µM
# Outline: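 HEK293, 2,000 cells/well, 10% dialyzed FBS; attach 4-5 hr 37C; pin compound or DMSO; o/n 37C/5% CO2; fluorescence 405/460 nm; triamterene-equivalent units.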
# [6] = qHTS assay to test for compound auto fluorescence at 590 nm (red) in HEK293 cells (AID 720679); conditions: red autofluorescence 540/590 nm; series mostly up to 91.3 µM
# Outline: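 Intensity at 540nm excitation and 590nm emission is reported as Rose Bengal sodium-equivalent autofluorescence. Measurements followed overnight exposure (37C, 5% CO2) of HEK293 cells, 2,000 per well, to 23 nL compound.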
# [7] = qHTS assay to test for compound auto fluorescence at 535 nm (green) in HEK293 cells (AID 720680); conditions: green autofluorescence 485/535 nm; series mostly up to 91.3 µM
# [8] = qHTS assay to test for compound auto fluorescence at 460 nm (blue) in HEK293 cell free culture (AID 720681); conditions: cell-free medium, autofluorescence 405/460 nm (blue); series mostly up to 91.3 µM
# Outline: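 Test compounds were pinned into cell-free culture medium (DMEM with 10% FBS) and fluorescence was read directly at Ex/Em 405/460 nm. Signals were expressed as fluorescence equivalents of triamterene, with DMSO vehicle as control.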
# [9] = qHTS assay to test for compound auto fluorescence at 535 nm (green) in HEK293 cell free culture (AID 720682); conditions: cell-free medium, green autofluorescence 485/535 nm, stronger effect = higher value; series mostly up to 91.3 µM
# Outline: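 DMEM + 10% FBS, cell-free; cpd or DMSO pinned in; Ex485/Em535 read; output as fluorescein-equivalent signal.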
# [10] = qHTS assay to test for compound auto fluorescence at 590 nm (red) in HEK293 cell free culture (AID 720683); conditions: cell-free medium autofluorescence, Ex540/Em590 red; series mostly up to 91.3 µM
# Outline: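 Tox21 10K library compounds were pinned into cell-free DMEM with 10% FBS and fluorescence was read at excitation 540 nm. Activity is expressed as Rose Bengal sodium equivalency.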
# [11] = qHTS assay to test for compound auto fluorescence at 590 nm (red) in HepG2 cell free culture (AID 720684); conditions: cell-free medium autofluorescence, red 540/590 nm; series mostly up to 91.3 µM
# Outline: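 Measured in medium alone (MEM containing 10% FBS) following pintool addition of compound; emission at 590 nm with 540 nm excitation, referenced to Rose Bengal sodium.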
# [12] = qHTS assay to test for compound auto fluorescence at 460 nm (blue) in HepG2 cell free culture (AID 720685); conditions: Cell-free culture medium, blue autofluorescence 405/460 nm; series mostly up to 91.3 µM
# Outline: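 Compound (23 nL) or DMSO pinned into cell-free MEM with 10% FBS; blue fluorescence read at 405/460 nm excitation/emission, expressed as auto-fluorescence equivalency to triamterene.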
# [13] = qHTS assay to test for compound auto fluorescence at 535 nm (green) in HepG2 cell free culture (AID 720686); conditions: Cell-free medium, green autofluorescence 485/535 nm; series mostly up to 91.3 µM
# [14] = qHTS assay to test for compound auto fluorescence at 460 nm (blue) in HepG2 cells (AID 720687); conditions: autofluorescence 405/460 nm, 1 h; series mostly up to 91.3 µM
# Outline: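 Cells (2,000/well in MEM with 10% FBS) attached overnight at 37 C, then were exposed to compound or DMSO for 1 hr at 37 C, 5% CO2. Fluorescence read at Ex/Em 405/460 nm, expressed as triamterene-equivalent signal.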
# [15] = target: Glucocorticoid receptor (Homo sapiens) (UniProt P04150); assay: qHTS assay to identify small molecule agonists of the glucocorticoid receptor (GR) signaling pathway (AID 720691; active means well fitted activation curve with a large enough effect in the signal ratio in the repeat runs, not every such curve was filed as active; the % refers to the signal ratio); conditions: GR-bla HeLa, beta-lactamase reporter ratio, 18 h; series mostly up to 62.4 µM
# Glucocorticoid receptor (Homo sapiens), sequence (P04150 whole entry, looked up): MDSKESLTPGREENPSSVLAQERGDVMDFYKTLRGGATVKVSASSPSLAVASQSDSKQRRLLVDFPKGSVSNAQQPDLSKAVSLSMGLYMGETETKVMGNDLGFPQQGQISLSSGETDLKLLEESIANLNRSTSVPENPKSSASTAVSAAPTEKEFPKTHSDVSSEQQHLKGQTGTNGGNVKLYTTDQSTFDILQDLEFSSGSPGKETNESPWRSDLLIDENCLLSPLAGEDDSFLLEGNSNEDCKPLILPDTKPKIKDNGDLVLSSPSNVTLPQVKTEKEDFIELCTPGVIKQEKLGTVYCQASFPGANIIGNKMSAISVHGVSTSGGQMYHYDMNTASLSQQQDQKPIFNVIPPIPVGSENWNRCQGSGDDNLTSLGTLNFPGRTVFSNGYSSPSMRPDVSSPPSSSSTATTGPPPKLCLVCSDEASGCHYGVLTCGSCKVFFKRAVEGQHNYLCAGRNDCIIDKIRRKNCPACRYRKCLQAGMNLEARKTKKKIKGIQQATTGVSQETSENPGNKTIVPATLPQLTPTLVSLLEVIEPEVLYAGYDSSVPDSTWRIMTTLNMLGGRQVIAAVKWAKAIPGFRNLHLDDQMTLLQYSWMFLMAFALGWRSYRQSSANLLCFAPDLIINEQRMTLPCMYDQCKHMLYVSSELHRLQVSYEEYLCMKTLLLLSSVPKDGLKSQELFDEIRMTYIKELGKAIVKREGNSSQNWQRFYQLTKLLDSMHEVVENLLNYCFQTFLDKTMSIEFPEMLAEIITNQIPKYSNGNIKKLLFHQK
# Outline: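 Beta-lactamase reporter activity, read as fluorescence intensity, was measured in GR-bla HeLa cells exposed to compounds for 18 h at 37 C and then loaded with LiveBLAzer B/G FRET substrate for 2 h at room temperature.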
# [16] = target: Glucocorticoid receptor (Homo sapiens) (UniProt P04150); assay: qHTS assay to identify small molecule antagonists of the glucocorticoid receptor (GR) signaling pathway (AID 720692; active means well fitted inhibition curve with a large enough effect in the signal ratio in the repeat runs, not every such curve was filed as active; the % refers to the signal ratio); conditions: GR-bla HeLa, beta-lactamase FRET ratio, dexamethasone-stimulated, 18 h; series mostly up to 58.5 µM
# Outline: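 Fluorescence from cleaved LiveBLAzer B/G FRET substrate reports GRE-driven beta-lactamase in HeLa cells; compounds are tested against 5 nM dexamethasone (final) over 18 h at 37 C, substrate incubation 2 h at room temperature.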
# [17] = qHTS assay for small molecules that induce genotoxicity in human embryonic kidney cells expressing luciferase-tagged ATAD5 (AID 651632); conditions: HEK293T ATAD5-luciferase induction, 16 h; series mostly up to 83.3 µM; further: nearly all actives have a fitted effect of over 15% in size; further: potency means the concentration at half of the fitted maximal effect
# Outline: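 Genotoxicity read-out via ATAD5-luciferase: HEK293T cells, 16 hr compound incubation at 37C, Amplite detection.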
# [18] = qHTS assay for small molecule disruptors of the mitochondrial membrane potential - cell viability (AID 720634; calls by dose curve; further: nearly all actives have a fitted effect of over 20% in size; further: potency means the concentration at half of the fitted maximal effect); conditions: HepG2 viability, ATP luminescence (CellTiter-Glo), 1 h; series mostly up to 83.2 µM
# Outline: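 Human hepatoma HepG2 cells were treated for 1 hr with test chemicals, then given m-MPI dye and CellTiter-Glo. Cell viability reflects luminescence proportional to cellular ATP.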
# [19] = qHTS assay for small molecule disruptors of the mitochondrial membrane potential (AID 720635); conditions: HepG2 mitochondrial membrane potential, Mito-MPS dye ratio; series mostly up to 83.2 µM; further: potency means the concentration at half of the fitted maximal effect
# Outline: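 HepG2 cells (2,000/well) attached overnight at 37C, then took compound for 1 hr at 37C, 5% CO2. Mito-MPS dye was added for 30 min; fluorescence was read at 490/535 nm (monomers) and 540/590 nm (aggregates).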
# [20] = qHTS assay to test for compound auto fluorescence at 535 nm (green) in HepG2 cells (AID 720675); conditions: green autofluorescence 485/535 nm, 1 h; series mostly up to 91.3 µM
SMILES,Potency [1],Potency [2],Potency [3],outcome [4],Potency [5],outcome [6],outcome [7],Potency [8],outcome [9],outcome [10],outcome [11],Potency [12],outcome [13],Potency [14],outcome [15],Potency [16],Potency [17],Potency [18],Potency [19],outcome [20]
CCCCSP(=O)(SCCCC)SCCCC,inactive,inactive,inactive,inactive,inactive,inactive,inactive,inactive,inactive,inactive,inactive,inactive,inactive,inactive,inactive,inactive,,,,
N#Cc1nn(-c2c(Cl)cc(C(F)(F)F)cc2Cl)c(N)c1S(=O)C(F)(F)F (stereo unspecified),,inactive,inactive,inactive,inactive,inactive,inactive,inactive,inactive,inactive,inactive,inactive,inactive,inactive,inactive,,inactive,10.6 µM (active) and 1.54 µM (active),5.31 µM (active) and 1.54 µM (active),inactive
CCOP(=S)(OCC)OP(=S)(OCC)OCC,inactive,inactive,inactive,inactive,inactive,inactive,inactive,inactive,inactive,inactive,inactive,inactive,inactive,inactive,,inactive,,inactive,,
CC(C)=CC1C(C(=O)OCc2cccc(Oc3ccccc3)c2)C1(C)C (stereo unspecified),,inactive,inactive,inactive,inactive,inactive,inactive,inactive,inactive,inactive,inactive,inactive,inactive,inactive,,,inactive,inactive,inactive,inactive
O=C1C(Cl)=C(Cl)C(=O)c2ccccc21,,6.88 µM (active) and 21.7 µM (active),inactive,inactive,,inactive,inactive,inactive,inactive,inactive,inactive,inactive,,inactive,,,inactive,13.7 µM (active) and 15.4 µM (active),3.87 µM (active) and 4.86 µM (active),inactive
CCCCOCCOC(C)=O,inactive,inactive,inactive,inactive,inactive,inactive,,inactive,inactive,inactive,inactive,inactive,,inactive,,inactive,,inactive,53 µM (active),inactive
Cc1cccc(N=Nc2ccc(N(C)C)cc2)c1,,inactive,35 µM (active) and 27.3 µM (active),inactive,inactive,inactive,inactive,inactive,inactive,inactive,inactive,inactive,,inactive,,,986 nM (active) and 1.93 µM (active),19.7 µM (active) and 21.7 µM (active),24.8 µM (active) and 27.3 µM (active),inactive
CCNc1nc(Cl)nc(NC(C)(C)C#N)n1,inactive,inactive,inactive,inactive,inactive,inactive,inactive,inactive,inactive,inactive,inactive,inactive,inactive,inactive,,inactive,,inactive,inactive,inactive
O=NN(c1ccccc1)c1ccccc1,inactive,inactive,inactive,inactive,inactive,inactive,inactive,inactive,inactive,inactive,inactive,inactive,inactive,inactive,inactive,inactive,,inactive,inactive,
Cc1ccc(N=CN(C)C=Nc2ccc(C)cc2C)c(C)c1,inactive,inactive and 54.7 µM (active),inactive,inactive,inactive,inactive,,inactive,inactive,inactive,inactive,inactive,inactive,inactive,,inactive,,inactive,inactive,inactive
CC(C)Nc1ccc(Nc2ccccc2)cc1,26.6 µM (active) and 68.3 µM (active) and 30.6 µM (active),23.7 µM (active) and inactive,inactive,inactive,inactive,inactive,,inactive,inactive,inactive,inactive,inactive,inactive,inactive,,,,,21.1 µM (active) and 60.9 µM (active) and 61.1 µM (active),inactive
CC1=C(C(=O)Nc2ccccc2)SCCO1,inactive,inactive,inactive,inactive,inactive,inactive,inactive,inactive,inactive,inactive,inactive,inactive,inactive,inactive,,inactive,,inactive,,inactive
CC(O)CN(CC(C)O)CC(C)O (stereo unspecified),inactive,inactive,inactive,inactive,inactive,inactive,inactive,inactive,inactive,inactive,inactive,inactive,inactive,inactive,,inactive,,inactive,inactive,inactive
CCOS(=O)(=O)OCC,inactive,inactive,inactive,inactive,inactive,inactive,,inactive,inactive,inactive,inactive,inactive,inactive,inactive,inactive,inactive,,inactive,inactive,
COc1ccc(O)c(C(C)(C)C)c1,,inactive,inactive,inactive,inactive,inactive,,inactive,inactive,inactive,inactive,inactive,,inactive,inactive,inactive,inactive,inactive,30.7 µM (active) and 24.3 µM (active),inactive
Clc1cccc(C(Cl)(Cl)Cl)n1,inactive,inactive,inactive,inactive,inactive,inactive,inactive,inactive,inactive,inactive,inactive,inactive,,inactive,,,,inactive,,inactive
